The structures appear in SMILES notation. Structures can show the parent of a compound that is named as a salt.

In the experiment the test system is 786-O. As to the kind of experiment: Euclidean distance of Cell Painting phenotypic profile (signed KS, 77 features) to DMSO centroid (dimensionless distance); 5 or 10 uM (library dependent); higher = stronger phenotypic change vs DMSO (phenoactivity). As to conditions: 48 h. A digest of the protocol:
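Five cancer lines and a healthy fibroblast line received library compounds at 10 or 5 uM (library-dependent, 0.1% DMSO final) for 48 h. Stained cells were imaged confocally at 20X (9 fields/well). Harmony extracted 77 features, each scored as a signed Kolmogorov-Smirnov statistic against same-plate vehicle wells. Profiles were plate-position corrected, correlation-weighted and replicate-averaged at the top dose. Phenoactivity is the Euclidean distance from each profile to the median vehicle profile.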
In turn, `Cc1cccc(-c2[nH]c(C(C)(C)C)nc2-c2ccc3c(c2)OCO3)n1` showed an Euclidean distance of 1.83. As to `CCOC(=O)CC(=O)N1CCSC1COc1ccccc1OC` (configuration not stated) [Moguisteine], the Euclidean distance is 1.45. Compound `CCNC(=O)[C@@H]1CCCN1C(=O)[C@H](CCCNC(=N)N)NC(=O)[C@H](CC(C)C)NC(=O)[C@@H](CC(C)C)NC(=O)[C@H](Cc1ccc(O)cc1)NC(=O)[C@H](CO)NC(=O)[C@H](Cc1c[nH]c2ccccc12)NC(=O)[C@H](Cc1c[nH]cn1)NC(=O)[C@@H]1CCC(=O)N1` [Leuprorelin Acetate] came in with an Euclidean distance of 1.85.

On to `C=C[C@]1(C)C[C@@H](OC(=O)CS[C@@H]2C[C@H]3CC[C@@H](C2)N3C)[C@]2(C)[C@H](C)CC[C@]3(CCC(=O)[C@H]32)[C@@H](C)[C@@H]1O` [Retapamulin], for which the Euclidean distance came to 1.44. `CN(C)N(C)C(=O)[C@@]1(Cc2ccccc2)CCCN(C(=O)[C@@H](Cc2c[nH]c3ccccc23)NC(=O)C(C)(C)N)C1` [Anamorelin] returned an Euclidean distance of 1.33. With `Cn1cc(-c2cnn3c(N)c(Br)c([C@@H]4CCCNC4)nc23)cn1`, the Euclidean distance worked out at 2.18. With `CCCC(CCC)C(N)=O` [Valpromide], the Euclidean distance is 0.509. With `COc1ccc(C2CC(=O)c3c(O)cc(OC4OC(COC5OC(C)C(O)C(O)C5O)C(O)C(O)C4O)cc3O2)cc1OC` (configuration not stated) [Methyl-Hesperidin], the Euclidean distance was found to be 0.924.

Take `CC1(C)S[C@@H]2[C@H](NC(=O)[C@H](N)c3ccccc3)C(=O)N2[C@H]1C(=O)OCOC(=O)[C@@H]1N2C(=O)C[C@H]2S(=O)(=O)C1(C)C` [Sultamicillin]: the Euclidean distance stood at 1.46. Compound `O=c1[nH]c(=O)n([C@H]2C[C@H](O)[C@@H](CO)O2)cc1I` [Idoxuridine] came in with an Euclidean distance of 2.71.

Consider `O=C(OC[C@H]1O[C@@H](OC(=O)c2cc(O)c(O)c(OC(=O)c3cc(O)c(O)c(O)c3)c2)[C@H](OC(=O)c2cc(O)c(O)c(OC(=O)c3cc(O)c(O)c(O)c3)c2)[C@@H](OC(=O)c2cc(O)c(O)c(OC(=O)c3cc(O)c(O)c(O)c3)c2)[C@@H]1OC(=O)c1cc(O)c(O)c(OC(=O)c2cc(O)c(O)c(O)c2)c1)c1cc(O)c(O)c(OC(=O)c2cc(O)c(O)c(O)c2)c1` [Tannic acid], for which the Euclidean distance came out at 0.956. With `NC1CCN(c2nc3c(cc2F)c(=O)c(C(=O)O)cn3-c2ccc(F)cc2F)C1` (configuration not stated) [Tosufloxacin p-Toluenesulfonate Hydrate], the Euclidean distance stood at 0.975. For `O=c1cc(N2CCOCC2)oc2c(-c3cccc4c3sc3ccccc34)cccc12`, the Euclidean distance worked out at 3.24. To `CC(C)Oc1ccc2c(=O)c(-c3ccccc3)coc2c1` [Ipriflavone (Osteofix)] belongs 1.22. As to `CNCCC(Oc1ccc(C(F)(F)F)cc1)c1ccccc1` (configuration not stated) [Fluoxetine HCl], the Euclidean distance is 0.84.

`FC(F)(F)c1ccc(CNc2ccc(Cc3c[nH]c4ncc(Cl)cc34)cn2)cn1` [Pexidartinib (PLX3397)] returned an Euclidean distance of 1.31. With `Cc1ccc([C@@H]2O[C@H](CO)[C@@H](O)[C@H](O)[C@H]2O)cc1Cc1ccc(-c2ccc(F)cc2)s1` [Canagliflozin hemihydrate] the figure was 1.46. With `CC1(C)CCC[C@]2(C)[C@H]3CC(=O)O[C@]3(C)CC[C@@H]12` [Sclareolide] the figure was 1.98. For `Cc1ccc2c(Cl)cc(Cl)c(O)c2n1` [Chlorquinaldol], the Euclidean distance was found to be 2.59.

In turn, `COc1ccc(CN2CCN(C(c3ccc(F)cc3)c3ccc(F)cc3)CC2)c(OC)c1OC` [Lomerizine 2HCl] yielded an Euclidean distance of 1.91. In turn, `C#Cc1cccc(Nc2ncnc3cc(OCCOC)c(OCCOC)cc23)c1` [Erlotinib] showed an Euclidean distance of 1.68. Regarding `Oc1c2ccccc2c2c3c(cccc13)N=N2`, the Euclidean distance stood at 1.18. Consider `CC[C@@H]1/C=C(\C)C[C@H](C)C[C@H](OC)[C@H]2O[C@@](O)(C(=O)C(=O)N3CCCC[C@H]3C(=O)O[C@H](/C(C)=C/[C@@H]3CC[C@@H](O)[C@H](OC)C3)[C@H](C)[C@@H](O)CC1=O)[C@H](C)C[C@@H]2OC` [Ascomycin (FK520)], for which the Euclidean distance came out at 1.06. To `CC(C)(C(=O)O)c1ccc(C(O)CCCN2CCC(C(O)(c3ccccc3)c3ccccc3)CC2)cc1` (configuration not stated) [Fexofenadine HCl] belongs 1.52; to `CCC(=O)NS(=O)(=O)c1ccc(-c2c(-c3ccccc3)noc2C)cc1` [Parecoxib], 0.575; to `Cn1cc(-c2ccc3c(c2)ncn3-c2cc(NS(=O)(=O)C3CC3)cc(-c3ccc(F)cc3F)c2)cn1`, 2.53. With `COC(=O)/C=C/C(=O)OCCN1C(=O)CCC1=O` [Diroximel Fumarete] the figure was 0.82.

The record behind these values is the supplement of paper PMC10127200.
